# According to ChEMBL document CHEMBL1961873, “Compounds: GSK PKIS; Assays: Nanosyn kinase panel” (2012):
# Columns and labels:
# [1] = molecular target: Mitogen-activated protein kinase kinase kinase kinase 4 (Homo sapiens) (UniProt O95819); conditions: at 1 µM;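 note: reported figure is an averaged inhibition value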
# [2] = molecular target: Dual specificity mitogen-activated protein kinase kinase 1 (Homo sapiens) (UniProt Q02750); conditions: at 0.1 µM
# [3] = molecular target: Dual specificity mitogen-activated protein kinase kinase 1 (Homo sapiens) (UniProt Q02750); conditions: at 1 µM
# [4] = molecular target: Misshapen-like kinase 1 (Homo sapiens) (UniProt Q8N4C8); conditions: at 0.1 µM
# [5] = molecular target: Misshapen-like kinase 1 (Homo sapiens) (UniProt Q8N4C8); conditions: at 1 µM
# [6] = molecular target: T1, Serine/threonine-protein kinase 4 (Homo sapiens) (UniProt Q13043); conditions: at 0.1 µM
# T1 sequence (whole entry): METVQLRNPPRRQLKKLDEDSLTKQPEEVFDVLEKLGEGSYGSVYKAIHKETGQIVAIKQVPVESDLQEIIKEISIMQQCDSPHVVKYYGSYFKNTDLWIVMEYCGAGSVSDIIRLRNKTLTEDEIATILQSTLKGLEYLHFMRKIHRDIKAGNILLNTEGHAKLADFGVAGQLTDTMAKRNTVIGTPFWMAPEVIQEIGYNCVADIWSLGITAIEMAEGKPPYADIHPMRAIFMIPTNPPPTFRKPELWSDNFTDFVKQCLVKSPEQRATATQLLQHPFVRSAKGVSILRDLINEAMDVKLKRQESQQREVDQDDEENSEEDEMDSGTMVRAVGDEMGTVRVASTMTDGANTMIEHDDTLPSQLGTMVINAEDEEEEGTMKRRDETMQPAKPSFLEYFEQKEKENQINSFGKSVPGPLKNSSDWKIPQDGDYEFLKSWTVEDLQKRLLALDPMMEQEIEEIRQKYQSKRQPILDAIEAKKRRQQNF
# [7] = molecular target: T1, Serine/threonine-protein kinase 4 (Homo sapiens); conditions: at 1 µM
# [8] = molecular target: T2, Serine/threonine-protein kinase 3 (Homo sapiens) (UniProt Q13188); conditions: at 0.1 µM
# T2 sequence (whole entry): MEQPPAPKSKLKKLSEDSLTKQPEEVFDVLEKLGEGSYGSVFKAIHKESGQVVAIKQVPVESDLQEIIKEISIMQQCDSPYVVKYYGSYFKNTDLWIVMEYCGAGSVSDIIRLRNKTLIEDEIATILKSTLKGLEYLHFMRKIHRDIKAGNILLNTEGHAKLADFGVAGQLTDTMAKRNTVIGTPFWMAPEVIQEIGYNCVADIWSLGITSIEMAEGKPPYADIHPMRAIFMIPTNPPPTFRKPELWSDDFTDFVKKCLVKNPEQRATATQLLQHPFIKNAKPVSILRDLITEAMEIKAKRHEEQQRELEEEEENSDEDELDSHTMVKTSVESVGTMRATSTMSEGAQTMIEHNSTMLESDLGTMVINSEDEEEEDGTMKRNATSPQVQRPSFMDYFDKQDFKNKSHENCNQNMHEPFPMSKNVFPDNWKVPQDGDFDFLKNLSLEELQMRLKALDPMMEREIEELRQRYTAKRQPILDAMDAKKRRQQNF
# [9] = molecular target: T2, Serine/threonine-protein kinase 3 (Homo sapiens); conditions: at 1 µM
# [10] = molecular target: Serine/threonine-protein kinase 26 (Homo sapiens) (UniProt Q9P289); conditions: at 0.1 µM
# [11] = molecular target: Serine/threonine-protein kinase 26 (Homo sapiens) (UniProt Q9P289); conditions: at 1 µM
# [12] = molecular target: Serine/threonine-protein kinase PAK 1 (Homo sapiens) (UniProt Q13153); conditions: at 0.1 µM
# [13] = molecular target: Serine/threonine-protein kinase PAK 1 (Homo sapiens) (UniProt Q13153); conditions: at 1 µM
# [14] = molecular target: Serine/threonine-protein kinase PAK 2 (Homo sapiens) (UniProt Q13177); conditions: at 0.1 µM
# [15] = molecular target: Serine/threonine-protein kinase PAK 2 (Homo sapiens) (UniProt Q13177); conditions: at 1 µM
# [16] = molecular target: Serine/threonine-protein kinase PAK 3 (Homo sapiens) (UniProt O75914); conditions: at 0.1 µM
# [17] = molecular target: Serine/threonine-protein kinase PAK 3 (Homo sapiens) (UniProt O75914); conditions: at 1 µM
# [18] = molecular target: Serine/threonine-protein kinase PAK 5 (Homo sapiens) (UniProt Q9P286); conditions: at 0.1 µM
# [19] = molecular target: Serine/threonine-protein kinase PAK 5 (Homo sapiens) (UniProt Q9P286); conditions: at 1 µM
# [20] = molecular target: Serine/threonine-protein kinase PAK 6 (Homo sapiens) (UniProt Q9NQU5); conditions: at 0.1 µM;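 note: mean PAK6 inhibition reported from the GSK PKIS screen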
# Serine/threonine-protein kinase PAK 6 (Homo sapiens), sequence (Q9NQU5 whole entry, looked up): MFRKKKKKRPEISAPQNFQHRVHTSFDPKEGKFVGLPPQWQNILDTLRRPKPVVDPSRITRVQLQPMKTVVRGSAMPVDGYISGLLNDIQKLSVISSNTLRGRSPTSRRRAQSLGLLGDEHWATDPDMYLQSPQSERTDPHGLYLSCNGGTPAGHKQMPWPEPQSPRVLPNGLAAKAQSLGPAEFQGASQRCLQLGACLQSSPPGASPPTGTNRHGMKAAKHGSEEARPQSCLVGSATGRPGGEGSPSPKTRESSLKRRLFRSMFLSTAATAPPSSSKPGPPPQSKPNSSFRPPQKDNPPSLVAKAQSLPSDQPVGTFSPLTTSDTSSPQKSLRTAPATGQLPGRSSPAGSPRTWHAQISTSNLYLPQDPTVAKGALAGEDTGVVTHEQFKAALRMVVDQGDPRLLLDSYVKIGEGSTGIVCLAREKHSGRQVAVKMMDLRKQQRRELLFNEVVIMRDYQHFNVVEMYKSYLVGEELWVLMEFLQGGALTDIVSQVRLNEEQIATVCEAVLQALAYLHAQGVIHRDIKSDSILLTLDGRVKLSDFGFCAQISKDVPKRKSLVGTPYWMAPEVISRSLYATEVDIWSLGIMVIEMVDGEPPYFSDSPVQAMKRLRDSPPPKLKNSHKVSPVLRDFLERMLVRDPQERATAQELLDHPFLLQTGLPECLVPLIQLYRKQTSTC
# Serine/threonine-protein kinase PAK 5 (Homo sapiens), sequence (Q9P286 whole entry, looked up): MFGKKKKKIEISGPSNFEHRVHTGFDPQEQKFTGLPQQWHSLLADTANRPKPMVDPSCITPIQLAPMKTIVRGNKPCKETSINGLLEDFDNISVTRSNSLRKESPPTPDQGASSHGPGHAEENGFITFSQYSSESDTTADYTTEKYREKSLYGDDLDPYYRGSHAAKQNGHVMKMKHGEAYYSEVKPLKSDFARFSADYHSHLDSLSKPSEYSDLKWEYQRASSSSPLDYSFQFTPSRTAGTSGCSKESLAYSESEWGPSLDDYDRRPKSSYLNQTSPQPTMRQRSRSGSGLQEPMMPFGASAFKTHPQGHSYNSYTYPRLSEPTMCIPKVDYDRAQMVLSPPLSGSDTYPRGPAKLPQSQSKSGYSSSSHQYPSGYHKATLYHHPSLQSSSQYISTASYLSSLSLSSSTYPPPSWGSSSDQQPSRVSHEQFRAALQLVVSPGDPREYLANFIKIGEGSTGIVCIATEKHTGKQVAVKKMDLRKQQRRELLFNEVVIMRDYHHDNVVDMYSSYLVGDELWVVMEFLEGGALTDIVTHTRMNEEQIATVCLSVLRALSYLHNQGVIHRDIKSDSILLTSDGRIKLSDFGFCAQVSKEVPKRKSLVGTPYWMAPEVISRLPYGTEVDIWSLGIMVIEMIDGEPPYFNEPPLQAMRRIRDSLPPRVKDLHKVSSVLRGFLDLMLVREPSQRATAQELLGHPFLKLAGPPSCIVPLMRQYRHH
# Misshapen-like kinase 1 (Homo sapiens), sequence (Q8N4C8 whole entry, looked up): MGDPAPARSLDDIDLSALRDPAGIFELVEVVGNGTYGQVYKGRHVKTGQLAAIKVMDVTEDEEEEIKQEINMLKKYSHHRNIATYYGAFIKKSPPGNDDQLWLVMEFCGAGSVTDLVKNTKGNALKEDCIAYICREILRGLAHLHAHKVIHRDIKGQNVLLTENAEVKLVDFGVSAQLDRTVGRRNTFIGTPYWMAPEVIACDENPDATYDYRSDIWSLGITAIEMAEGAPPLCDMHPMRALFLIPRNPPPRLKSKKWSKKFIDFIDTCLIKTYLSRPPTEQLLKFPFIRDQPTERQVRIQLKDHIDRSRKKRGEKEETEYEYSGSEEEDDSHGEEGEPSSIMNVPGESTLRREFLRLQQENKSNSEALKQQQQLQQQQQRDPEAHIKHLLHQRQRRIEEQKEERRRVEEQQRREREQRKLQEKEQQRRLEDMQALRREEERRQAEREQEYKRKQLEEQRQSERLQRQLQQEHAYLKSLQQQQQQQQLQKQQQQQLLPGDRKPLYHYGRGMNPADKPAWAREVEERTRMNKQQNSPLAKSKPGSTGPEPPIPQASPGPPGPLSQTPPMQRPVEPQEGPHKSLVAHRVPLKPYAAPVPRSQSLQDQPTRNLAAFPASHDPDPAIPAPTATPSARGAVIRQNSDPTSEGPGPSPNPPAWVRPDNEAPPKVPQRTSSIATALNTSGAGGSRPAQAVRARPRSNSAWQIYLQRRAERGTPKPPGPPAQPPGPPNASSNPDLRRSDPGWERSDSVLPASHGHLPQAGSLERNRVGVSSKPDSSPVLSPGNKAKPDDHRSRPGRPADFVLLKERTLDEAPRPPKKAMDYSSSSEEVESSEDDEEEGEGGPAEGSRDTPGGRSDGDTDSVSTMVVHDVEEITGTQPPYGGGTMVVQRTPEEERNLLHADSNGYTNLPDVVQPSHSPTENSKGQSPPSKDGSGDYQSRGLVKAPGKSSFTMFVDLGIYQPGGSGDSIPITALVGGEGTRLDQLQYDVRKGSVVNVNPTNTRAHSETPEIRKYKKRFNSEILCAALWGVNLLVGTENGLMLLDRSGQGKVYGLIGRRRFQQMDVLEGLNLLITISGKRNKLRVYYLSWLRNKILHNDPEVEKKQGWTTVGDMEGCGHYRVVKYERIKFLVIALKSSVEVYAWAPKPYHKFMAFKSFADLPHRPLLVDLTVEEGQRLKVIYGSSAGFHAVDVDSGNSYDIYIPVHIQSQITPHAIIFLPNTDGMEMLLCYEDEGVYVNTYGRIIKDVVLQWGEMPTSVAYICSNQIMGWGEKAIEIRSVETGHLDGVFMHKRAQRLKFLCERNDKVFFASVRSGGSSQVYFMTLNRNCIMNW
# Serine/threonine-protein kinase PAK 2 (Homo sapiens), sequence (Q13177 whole entry): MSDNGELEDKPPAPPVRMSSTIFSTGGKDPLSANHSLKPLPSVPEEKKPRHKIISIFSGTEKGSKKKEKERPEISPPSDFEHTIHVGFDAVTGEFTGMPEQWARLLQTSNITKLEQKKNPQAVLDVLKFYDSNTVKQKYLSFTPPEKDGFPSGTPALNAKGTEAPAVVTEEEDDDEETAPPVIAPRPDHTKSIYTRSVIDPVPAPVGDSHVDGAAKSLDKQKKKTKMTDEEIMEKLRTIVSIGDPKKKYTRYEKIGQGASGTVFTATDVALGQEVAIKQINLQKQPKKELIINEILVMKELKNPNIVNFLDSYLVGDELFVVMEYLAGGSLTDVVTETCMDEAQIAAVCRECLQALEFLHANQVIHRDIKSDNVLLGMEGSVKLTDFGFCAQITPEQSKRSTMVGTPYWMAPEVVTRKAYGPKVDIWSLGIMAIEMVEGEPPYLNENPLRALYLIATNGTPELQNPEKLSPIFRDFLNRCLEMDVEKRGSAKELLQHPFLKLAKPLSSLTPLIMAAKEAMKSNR
# Serine/threonine-protein kinase 26 (Homo sapiens), sequence (Q9P289 2-416 limits assumed): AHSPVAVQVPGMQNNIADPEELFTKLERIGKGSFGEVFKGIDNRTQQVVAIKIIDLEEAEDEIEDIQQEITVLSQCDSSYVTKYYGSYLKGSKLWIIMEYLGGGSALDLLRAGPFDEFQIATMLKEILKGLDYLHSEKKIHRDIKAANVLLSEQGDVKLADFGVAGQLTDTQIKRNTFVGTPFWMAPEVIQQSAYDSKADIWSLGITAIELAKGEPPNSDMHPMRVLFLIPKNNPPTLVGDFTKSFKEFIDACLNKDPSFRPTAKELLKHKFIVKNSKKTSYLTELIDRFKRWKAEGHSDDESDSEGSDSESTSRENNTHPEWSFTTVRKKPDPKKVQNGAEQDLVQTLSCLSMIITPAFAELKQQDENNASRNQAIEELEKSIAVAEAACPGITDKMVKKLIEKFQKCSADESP
# Dual specificity mitogen-activated protein kinase kinase 1 (Homo sapiens), sequence (Q02750 whole entry): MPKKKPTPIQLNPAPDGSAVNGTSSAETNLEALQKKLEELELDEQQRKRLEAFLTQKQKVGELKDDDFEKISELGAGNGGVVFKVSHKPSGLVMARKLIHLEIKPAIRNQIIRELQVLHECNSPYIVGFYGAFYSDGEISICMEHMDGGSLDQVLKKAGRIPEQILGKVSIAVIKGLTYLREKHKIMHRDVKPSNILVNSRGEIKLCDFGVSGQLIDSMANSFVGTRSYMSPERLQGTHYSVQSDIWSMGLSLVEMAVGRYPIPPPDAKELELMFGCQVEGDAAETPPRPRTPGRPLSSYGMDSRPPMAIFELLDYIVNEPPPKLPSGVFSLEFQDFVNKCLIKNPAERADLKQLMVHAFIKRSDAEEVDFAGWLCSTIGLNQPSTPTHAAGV
# Serine/threonine-protein kinase PAK 3 (Homo sapiens), sequence (O75914 whole entry, looked up): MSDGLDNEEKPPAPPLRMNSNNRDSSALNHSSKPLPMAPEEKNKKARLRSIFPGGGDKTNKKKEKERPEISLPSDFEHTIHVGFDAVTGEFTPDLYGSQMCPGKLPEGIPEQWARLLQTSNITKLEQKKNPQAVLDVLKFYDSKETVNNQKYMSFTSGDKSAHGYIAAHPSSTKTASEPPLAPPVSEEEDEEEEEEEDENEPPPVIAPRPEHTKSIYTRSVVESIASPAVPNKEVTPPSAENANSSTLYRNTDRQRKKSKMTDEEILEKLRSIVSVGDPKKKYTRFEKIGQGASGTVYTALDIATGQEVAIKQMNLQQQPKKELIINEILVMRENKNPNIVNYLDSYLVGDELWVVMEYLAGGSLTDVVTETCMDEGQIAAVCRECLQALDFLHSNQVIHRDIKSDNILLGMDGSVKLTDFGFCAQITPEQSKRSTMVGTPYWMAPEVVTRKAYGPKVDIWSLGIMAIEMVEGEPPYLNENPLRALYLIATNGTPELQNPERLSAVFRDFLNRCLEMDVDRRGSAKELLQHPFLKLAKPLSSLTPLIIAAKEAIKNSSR
SMILES,inhibition [1],inhibition [2],inhibition [3],inhibition [4],inhibition [5],inhibition [6],inhibition [7],inhibition [8],inhibition [9],inhibition [10],inhibition [11],inhibition [12],inhibition [13],inhibition [14],inhibition [15],inhibition [16],inhibition [17],inhibition [18],inhibition [19],inhibition [20]
Fc1ccc(-c2ncn(C3CCNCC3)c2-c2ccnc(Oc3ccc4c(c3)OCO4)n2)cc1,7.72%,4.99%,8.82%,5.95%,12%,4.76%,8.51%,6.72%,10.8%,-1.94%,-0.15%,6.43%,8.06%,2.45%,2.56%,6.04%,6.56%,1.45%,2.03%,1.43%
CN(C)CCOc1ccc(-c2cc(-c3ccc4c(c3)CCC4=NO)c(-c3ccncc3)o2)cc1,17.3%,1.44%,2.23%,0.59%,12.5%,-0.36%,0.8%,-1.52%,1.19%,0.59%,3.69%,-4.98%,-1.45%,-1.68%,-2.82%,-1.69%,-1.63%,-8.32%,-0.63%,1.99%
O=C1NC(=O)C(c2cccc(Cl)c2)=C1Nc1ccc(Cl)c(C(=O)O)c1,8.37%,5.3%,2.84%,4.74%,7.9%,5.13%,7.28%,6.05%,9.28%,0.55%,0.53%,4.41%,6.62%,2.04%,0.87%,3.53%,3.74%,0.06%,0.5%,-2.69%
Cc1ccc(C(=O)NC(C)C)cc1-c1ccc(C(=O)NCC2CC2)cc1,1.81%,-2.99%,-1.83%,-3.61%,-1.09%,-3.24%,-3.63%,-4.19%,-4.98%,2.16%,1.12%,-1.5%,-0.84%,-1.39%,-3.39%,-3.81%,-3.2%,-4.56%,-2.22%,
N#Cc1ccc(Oc2nccc(-c3c(-c4ccc(F)cc4)ncn3C3CCNCC3)n2)cc1,5.64%,4.35%,3.84%,6.9%,7.67%,3.35%,4.07%,5.75%,4.78%,-1.67%,-2.91%,7.47%,7.87%,1.65%,2.68%,4.55%,4.04%,2.41%,0.4%,-4.78%
COc1cc(C)c(N(C)C(=O)CN(C)C)cc1Nc1nc(Nc2cccc(F)c2C(N)=O)c2cc[nH]c2n1,4.77%,2.7%,4.56%,2.85%,1.74%,4.57%,4.81%,5.2%,4.32%,-0.43%,-1.63%,1.45%,0.54%,1.63%,0.77%,1.47%,2.79%,1.86%,1.84%,-1.02%
Nc1nccc(-c2c(-c3ccc(F)cc3)ncn2C2CCC(O)CC2)n1 (configuration not stated),72.8%,-3.17%,-3.2%,6.81%,62.4%,0.86%,22%,-0.05%,14.6%,0.75%,4.04%,-2.38%,-3.74%,-0.84%,-0.18%,-3.15%,-3.59%,-2.46%,0.21%,4.1%
CCS(=O)(=O)c1ccc(OC)c(Nc2ncc(-c3cccc(-c4ccccc4F)c3)o2)c1,7.49%,-1.1%,-0.23%,1.27%,6.72%,-0.24%,0.6%,0.7%,-0.3%,0.48%,-0.27%,-2.19%,-0.96%,-1%,-0.6%,-0.65%,-0.27%,6.6%,2.9%,12.3%
Fc1ccc(-c2ncn(CCCN3CCOCC3)c2-c2ccncc2)cc1,5.83%,-0.25%,0.32%,1.73%,2.89%,1.3%,4.22%,-0.13%,2.5%,0.94%,0.15%,2.56%,3.02%,-0.59%,-0.77%,0.6%,0.53%,,,-0.97%
CN(c1ccc(NC(=O)Nc2c(Cl)cccc2Cl)cc1)c1ccnc(Nc2cccc(CS(C)(=O)=O)c2)n1,73.4%,5.73%,5.34%,21.2%,64.5%,8.06%,17.4%,8.37%,11.5%,0.39%,-3.71%,-0.06%,2.17%,1.79%,1.61%,1.56%,1.38%,4.31%,11.9%,7.14%
Fc1ccc(-c2ncn(C3CCNCC3)c2-c2ccnc(Oc3ccc(Oc4ccccc4)cc3)n2)cc1,7.43%,4.35%,7.53%,5.29%,9.38%,2.43%,4.68%,4.83%,5.3%,-1.41%,2.78%,6.63%,8.97%,2.19%,3.52%,4.8%,8.51%,5.41%,6.5%,-6.7%
COc1cc(Nc2ncc(-c3ccccc3)o2)cc(OC)c1OC,26.4%,-0.87%,0.69%,0.26%,17.3%,-2.33%,0%,-4.02%,-1.87%,-0.19%,-4.83%,-0.3%,-0.52%,-1.31%,-0.61%,-1.91%,-0.07%,-0.92%,7.2%,-5.44%
COc1ccc(C2=C(N3CCc4ccccc43)C(=O)NC2=O)cc1,12.6%,5.11%,4.03%,7.89%,11%,7.03%,7.64%,6.94%,6.17%,-0.57%,2.06%,7.07%,7.47%,1.61%,1.57%,4.96%,5.37%,4.64%,2.28%,3.36%
